Experimental data published in PubChem BioAssay AID1063 (University of Pittsburgh Molecular Library Screening Center, 2008).
Screen size: about 200,000 compounds; about 18,000 (9%) were called active. Cut-off read from the data, not from the text of the source: active = inhibition above about 50%; inactive = the rest. This excerpt belongs to a sample that is enriched for actives.

assay: Leishmania major promastigote growth inhibition, primary screen (AID 1063); conditions: Leishmania major promastigotes, resazurin fluorescence viability; at 10 µM; active compounds read high;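 note: promastigotes grown with compound for 44 hours at 28 °C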

Structure (SMILES)	inhibition
OCCC1CN(Cc2ccccc2-c2ccco2)CCN1Cc1ccsc1 (configuration not stated)	9.42% (inactive)
Cc1ccc(NC(=O)Nc2cccc(C(F)(F)F)c2)nc1	11% (inactive)
CCN(CC)C(=O)CS(=O)CC(=O)Nc1cc(OCCOC)c(Cl)cc1Cl (configuration not stated)	1.34% (inactive)
COCCN(C(=S)Nc1ccccc1OC)C1CCN(C(C)C)CC1	-1.11% (inactive)
COC(=O)c1c(NC(C)=O)sc(C(=O)Nc2ccccc2OC)c1C	-6.26% (inactive)
CC1CC(C)CN(CCC(=O)Nc2ccc3c(c2)CCC3)C1 (configuration not stated)	65.4% (active)
O=C(N/C(=C\c1ccc(F)cc1)C(=O)N1CCCCCC1)c1ccccc1	-5.92% (inactive)
CC(=O)Nc1cccc([N+](=O)[O-])c1	-0.87% (inactive)
CCN(CC)P(=O)(Nc1ccc(SC(F)F)cc1)c1ccc(N(C)C)cc1NC(=O)c1ccco1 (configuration not stated)	85.2% (active)
O=C(COc1ccc(Cl)cc1)NCc1nnc(SCC(=O)NCC2CCCO2)o1 (configuration not stated)	-8.43% (inactive)
NS(=O)(=O)c1ccc(N2C(=O)C3C4CC(C(Br)C4Br)C3C2=O)cc1 (configuration not stated)	-1.02% (inactive)
CC1CC(C)CN(C/C=C/c2ccccc2[N+](=O)[O-])C1 (configuration not stated)	83.9% (active)
CC(C)NC(=S)N1CCN(C(c2ccccc2)c2ccccc2)CC1	7.72% (inactive)
O=C(Nc1ccc2c(c1)CCC2)c1cccc(S(=O)(=O)N2CCN(c3ccc(F)cc3)CC2)c1	24.5% (inactive)
COC(=O)Cc1c(O)ccn(Cc2cccc(C(F)(F)F)c2)c1=O	-15.9% (inactive)
Cc1ccccc1NC(=O)NNC(=O)OC(C)(C)C	-6.97% (inactive)
Cn1nnnc1-c1cc(Cl)cc(Cl)c1	5.35% (inactive)
O=[N+]([O-])c1cccc(C2=NCCS2)c1	-6.13% (inactive)
Cc1c(CN2CCCC(C(=O)c3cccc(Cl)c3)C2)c(=O)n(-c2ccccc2)n1C (configuration not stated)	16.8% (inactive)
C=CCOc1c(CNn2cn[nH]c2=S)cccc1OC	25.5% (inactive)
COc1cccc(-c2nn(-c3ccccc3)cc2/C=C(\C#N)C(=O)NCCCn2ccnc2)c1	100% (active)

Structure (SMILES)	inhibition
CN(C)S(=O)(=O)Oc1ccccc1C(=O)Nc1ccccc1Cl	3.48% (inactive)
COc1cc(NC(=S)NCCSc2ccc(C)cc2)cc(OC)c1	7.14% (inactive)
CCCn1c(SCC(=O)Nc2cccc(C(=O)OCC)c2)nnc1-c1ccoc1C	23.8% (inactive)
O=C(COC(=O)c1ccccc1F)Nc1cc(S(=O)(=O)N2CCOCC2)ccc1N1CCCC1	5.17% (inactive)
COc1cc(C(=O)N[C@@H](C)C(=O)NCc2ccco2)cc(OC)c1OC	-6.03% (inactive)
COc1ccccc1/C=N\Nc1cc(C)nc(-n2nc(C)cc2C)n1	98.9% (active)
Cc1nc(SCC(=O)Nc2cc(C)on2)c2c3c(sc2n1)CCCC3	1.37% (inactive)
O=C(CCSc1ccccc1)N1CCN(c2ccccc2F)CC1	-5.13% (inactive)
O=S(=O)(NCc1ccccc1)c1ccc(S(=O)(=O)N2CCCC2)cc1	-7.35% (inactive)
Cn1cnnc1SCC(=O)Nc1ccc(N2CCOCC2)cc1	-5.65% (inactive)
O=C(CCc1ccccc1)Nc1ccc(NC(=O)C2CCCCC2)nc1	6.33% (inactive)
CCOC(=O)C1CCCN(C(=O)COc2ccc(N(C)S(=O)(=O)c3ccc(C)cc3)cc2)C1 (configuration not stated)	27.7% (inactive)
Cc1ccc(Nc2nc(CSc3nnc(-c4ccncc4)n3-c3ccccc3C)cs2)cc1	28.5% (inactive)
Cc1cc(C)c(C(N)=O)c(Cl)n1	-12.9% (inactive)
Cc1nnc(SCC(=O)NCc2ccccc2)s1	-9.92% (inactive)
COc1cc(C)c(C(C)C)cc1S(=O)(=O)n1ccnc1	97.8% (active)
COc1ccc(C(=O)NC(=S)Nc2ccc(Cl)cn2)cc1OC	-4.99% (inactive)
CCN1CCCC1CNc1ncnc2c1[nH]c1ccc(F)cc12 (configuration not stated)	78.6% (active)
Cc1ccc(S(=O)(=O)N2CCN(C(=O)c3cccs3)CC2)cc1	-4.13% (inactive)
CC(=O)c1cc(C#N)c(N2CC(C)OC(C)C2)nc1C (configuration not stated)	-0.03% (inactive)
O=C(Nc1cccc2ccccc12)N1CCN(Cc2ccc3c(c2)OCO3)CC1	24.5% (inactive)

Structure (SMILES)	inhibition
CCOC(=O)C1(S(=O)(=O)c2ccccc2)CCN(Cc2ccccc2)CC1	1.91% (inactive)
Cc1ccc(C(=O)NC(=S)Nc2ccc(N3CCOCC3)cc2)cc1	-0.73% (inactive)
Cc1cc(C)n2nc(SCC(=O)NC(=O)NCc3ccco3)nc2n1	-4.34% (inactive)
Cc1cc(NC(=O)CCC2COc3ccccc3O2)no1 (configuration not stated)	-5.57% (inactive)
CCOc1ccccc1C(=O)NC1CC2CCCC(C1)N2Cc1ccccc1 (configuration not stated)	16% (inactive)
Cc1ccc(CC(=O)Nc2cccc(C#N)c2)cc1	-0.29% (inactive)
N=c1c2c(-c3ccccc3)c(-c3ccccc3)n(Cc3ccccc3)c2ncn1CCCO	100% (active)
COCCn1c(N)c(N(Cc2ccccc2)C(=O)C2CCCCC2)c(=O)[nH]c1=O	-6% (inactive)
Cc1ccc(-n2c(SCC(=O)N3c4ccccc4Sc4ccccc43)nnc2-c2ccncc2)cc1	62.6% (active)
O=C(COC(=O)c1ccc(F)cc1)Nc1nc2ccc([N+](=O)[O-])cc2s1	-3.1% (inactive)
O=C(c1ccc(S(=O)(=O)N2CCOCC2)cc1)N1CCN(c2ccccc2)CC1	-2.9% (inactive)
CC1CCCN(S(=O)(=O)c2ccc(N(C(=O)c3cnccn3)C(C(=O)NC3CCCCC3)c3cccs3)cc2)C1 (configuration not stated)	69.2% (active)
Cc1cccc(C(=O)Nc2nnc(Cc3c[nH]c4ccccc34)s2)c1	19.2% (inactive)
CCCn1nc(Oc2nc(NC(C)C)nc(N(C)C)n2)ccc1=O	7.02% (inactive)
CC(C)Oc1ccccc1C(=O)NC(CO)C(=O)O (configuration not stated)	-2.66% (inactive)
CN(CC(=O)Nc1ccccc1[N+](=O)[O-])Cc1ccc(Br)cc1	5.69% (inactive)
CCn1c(COc2ccccc2)nnc1SCC(=O)NCc1ccco1	-5.1% (inactive)
COc1cccc(-c2ccc(C#N)c(SCC(=O)NCCc3ccc(Cl)cc3)n2)c1	50.9% (active)
c1ccc(Nc2nc(N3CCOCC3)c3ccccc3n2)cc1	79.3% (active)
CCOc1ccc(OCC)c(NC(=O)C2CCN(S(=O)(=O)c3c(C)noc3C)CC2)c1	26.8% (inactive)
